Results as given in PubChem BioAssay (NCATS).
Records with an inconclusive call do not appear. Active and inactive are the calls of the source. Unless noted, the call rests on the fitted dose curve; in most records, active means well fitted cell-killing curve with a large enough effect; inconclusive means small, poorly fitted or top-dose-only effect; inactive means flat fitted curve, though single readings scatter.

Key:
[1] = Cell Viability - LYMP2-025 (AID 976);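 further: series mostly up to about 92 µM; plate controls were DMSO only for no effect and tetraoctylammonium bromide control for full effect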
In short: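 Cytotoxicity read as loss of intracellular ATP (luciferase luminescence) after 24 h compound treatment at 37 C. Uses LYMP2-025 lymphoblastoid cells in 1536-well format; Hill-equation modelling gives AC50; tetraoctylammonium bromide as positive control.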

[2] = Cell Viability - LYMP2-002 (AID 977);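 further: series mostly up to about 92 µM; plate controls were DMSO only for no effect and 92 µM tetraoctylammonium bromide for full effect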
In short: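 Human lymphoblastoid cells (2500/well) in complete medium were preincubated 5 hr at 37 C, then exposed to compounds for 24 hr at 37 C. Intracellular ATP was read by CellTiter-Glo luminescence; AC50 came from Hill-equation concentration-response fits.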

[3] = Cell Viability - LYMP2-007 (AID 979);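 further: cells exposed to compound for 24 h before reading; 0% = DMSO only and the negative end = 92 µM tetraoctylammonium bromide; nearly all actives have a fitted effect of over 60% in size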
In short: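 AC50 values come from Hill-equation fits of luminescent intracellular ATP (CellTiter-Glo, 30 min, room temperature) following 24 h compound exposure at 37 C. Cells: LYMP2-007 lymphoblastoid line, 2500 per well, in complete culture medium.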

[4] = Cell Viability - LYMP2-008 (AID 980); further: on the % scale 0 is the no-effect control and ±100 the full control effect; nearly all actives have a fitted effect of over 60% in size
In short: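 Cytotoxicity determined from ATP-dependent luciferase luminescence (CellTiter-Glo) following 24 h compound exposure of human lymphoblastoid LYMP2-008 cells at 37 C. Concentration-response data fitted to the Hill equation to give AC50.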

[5] = Cell Viability - LYMP2-010 (AID 981); further: on the % scale 0 is the no-effect control and ±100 the full control effect; nearly all actives have a fitted effect of over 55% in size
In short: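 CellTiter-Glo ATP luminescence measured cytotoxicity after 24 h compound exposure at 37 C. LYMP2-010 cells were seeded at 2500/well, with tetraoctylammonium bromide as control; concentration-response curves gave AC50 values by the Hill equation.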

[6] = Cell Viability - LYMP2-012 (AID 982);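 further: cellular ATP by luciferase luminescence where a drop means cytotoxicity; cells exposed to compound for one day before reading; 0% = DMSO only and full loss = 92 µM tetraoctylammonium bromide; nearly all actives have a fitted effect of over 55% in size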
[7] = Cell Viability - LYMP2-016 (AID 984); further: on the % scale 0 is the no-effect control and ±100 the full control effect; nearly all actives have a fitted effect of over 55% in size
In short: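 Cells were seeded at 2500 per well and rested 5 hr before a 24 hr compound exposure at 37 C. Viability was then gauged as cellular ATP by luciferase luminescence, with AC50 values fitted to the Hill equation.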

[8] = Cell Viability - LYMP2-018 (AID 985);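 further: plate controls were DMSO only for no effect and tetraoctylammonium bromide at 92 µM for full effect; nearly all actives have a fitted effect of over 50% in size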
In short: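 Viability read as CellTiter-Glo luminescence (cellular ATP) after 24 hr compound exposure at 37 C of 2500 LYMP2-018 lymphoblastoid cells/well, pre-plated 5 hr. Hill-equation modelling gave AC50.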

[9] = Cell Viability - LYMP2-020 (AID 986);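 further: series mostly up to about 92 µM; plate controls were DMSO only for no effect and tetraoctylammonium bromide at 92 µM for full effect; nearly all actives have a fitted effect of over 55% in size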
In short: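 Cytotoxicity in qHTS format: luminescent ATP readout from CellTiter-Glo after 24 h compound exposure at 37 C in complete medium. LYMP2-020 lymphoblastoid cells were seeded at 2500/well; concentration-response data fitted to the Hill equation for AC50.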

[10] = Cell Viability - LYMP2-022 (AID 987)
In short: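 Cytotoxicity read as decreased cellular ATP (CellTiter-Glo luminescence, 30 min room temperature) after 24 hours compound exposure of 2500 lymphoblastoid LYMP2-022 cells/well at 37 C. Concentration-response data fitted with standard Hill equation for AC50.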

[11] = Cell Viability - LYMP2-024 (AID 988);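 further: plate controls were DMSO only for no effect and 92 µM tetraoctylammonium bromide for full effect; nearly all actives have a fitted effect of over 60% in size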
In short: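 Cytotoxicity was taken as a decrease in ATP (CellTiter-Glo luminescence) after 24 hr compound exposure at 37 C of LYMP2-024 lymphoblastoid cells, 2500 cells/well. Concentration-response data were fitted to the Hill equation to give AC50.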

[12] = Cell Viability - LYMP2-026 (AID 989); further: on the % scale 0 is the no-effect control and ±100 the full control effect; nearly all actives have a fitted effect of over 50% in size
In short: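 Cytotoxicity read as ATP-dependent luminescence (CellTiter-Glo, 30 min room temperature) after 24 h compound treatment at 37 C. LYMP2-026 lymphoblastoid line seeded at 2500 cells/well; AC50 derived by standard Hill equation.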

[13] = Cell Viability - LYMP1-002 - Assay at 24 hr (AID 993); further: on the % scale 0 is the no-effect control and ±100 the full control effect
In short: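 qHTS cytotoxicity at 24 h: CellTiter-Glo ATP luminescence in lymphoblastoid line LYMP1-002 incubated with compound at 37 °C. Concentration-response modeled with the Hill equation for AC50; tetraoctylammonium bromide served as positive control.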

[14] = qHTS Assay for Identification of Small Molecule Inducers of Hypoxia Response (AID 2120; active means well fitted curve in the direction sought with a large enough effect in the signal ratio, with a control signal flat, not every such curve was filed as active; the % refers to the signal ratio; further: 0% is about no effect)
In short: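 Reporter induction read as the CCF4 blue/green (460nm/530nm) emission ratio after 2.5 h dye loading at room temperature. ME-180 HRE-beta-lactamase cells received titrated compounds for 17 h at 37 degrees Celsius; AC50 values derived.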

[15] = target: Estrogen receptor (Homo sapiens) (UniProt P03372); test: qHTS assay for small molecule antagonists of estrogen receptor alpha signaling (AID 588513; active means well fitted curve in the direction sought with a large enough effect in the signal ratio, with a control signal flat, not every such curve was filed as active; the % refers to the signal ratio; further: on the % scale 0 is the no-effect control and ±100 the full control effect)
Chain of Estrogen receptor (Homo sapiens) (P03372 whole entry, looked up): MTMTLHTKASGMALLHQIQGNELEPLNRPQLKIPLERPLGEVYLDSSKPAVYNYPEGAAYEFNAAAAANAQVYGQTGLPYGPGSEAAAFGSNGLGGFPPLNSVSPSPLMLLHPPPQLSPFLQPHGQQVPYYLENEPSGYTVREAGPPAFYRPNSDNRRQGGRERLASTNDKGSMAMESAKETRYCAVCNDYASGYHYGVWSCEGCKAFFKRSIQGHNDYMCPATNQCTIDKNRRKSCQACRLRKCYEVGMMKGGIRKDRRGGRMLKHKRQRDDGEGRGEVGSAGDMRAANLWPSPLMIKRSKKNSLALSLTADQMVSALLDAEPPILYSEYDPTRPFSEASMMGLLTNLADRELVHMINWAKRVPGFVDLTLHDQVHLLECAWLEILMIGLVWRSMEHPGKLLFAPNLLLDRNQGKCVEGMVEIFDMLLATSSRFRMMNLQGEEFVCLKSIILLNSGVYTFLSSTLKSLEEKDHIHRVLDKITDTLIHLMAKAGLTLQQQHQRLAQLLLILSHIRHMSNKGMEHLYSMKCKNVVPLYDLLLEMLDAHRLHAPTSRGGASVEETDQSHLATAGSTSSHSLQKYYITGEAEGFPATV
In short: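 Fluorescence from CCF4 substrate after 2 h at room temperature gave reporter activity; cells had been exposed to compound and 0.5nM 17-beta-estradiol for 18 h at 37 C. Hill-equation fitting yielded IC50 and maximal response.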

[16] = target: Estrogen receptor (Homo sapiens) (UniProt P03372); test: qHTS assay for small molecule agonists of estrogen receptor alpha signaling (AID 588514; calls by dose curve;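 further: 0% = vehicle only and 100% = reference agonist; nearly all actives have a fitted effect of over 70% in size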)
In short: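 EC50 and efficacy came from Hill fits of beta-lactamase reporter signal (CCF4 dye, 2 h at room temperature) scaled between DMSO and 20 nM 17-beta-estradiol. Agonist mode: HEK293 ER-alpha-UAS-bla cells in charcoal/dextran-stripped serum medium, 18 h compound exposure at 37 C.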

[17] = Cell Viability - LYMP2-006 (AID 978); further: series mostly up to about 92 µM; on the % scale 0 is the no-effect control and ±100 the full control effect; nearly all actives have a fitted effect of over 60% in size
In short: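 Cells are seeded at 2500 per well and rested 5 hr at 37 C. Compounds are added across a concentration series for 24 hr at 37 C, after which ATP is quantified by luciferase luminescence.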

[18] = Cell Viability - LYMP1-002 - Assay at 40 hr (AID 994)
In short: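 Cytotoxicity was read as loss of cellular ATP (CellTiter-Glo luminescence) after 40 hr compound exposure at 37 C of 2500 LYMP1-002 lymphoblastoid cells per well. Concentration-response data were fitted with the standard Hill equation to give AC50.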

[19] = target: Androgen receptor (Homo sapiens) (UniProt P10275); test: qHTS assay for small molecule agonists of androgen receptor signaling (AID 588515; active means well fitted curve in the direction sought with a large enough effect in the signal ratio, with a control signal flat; the % refers to the signal ratio; further: on the % scale 0 is the no-effect control and ±100 the full control effect); details: AR-UAS-bla HEK293, beta-lactamase ratio, agonist 16 h; hits give high values
Chain of Androgen receptor (Homo sapiens) (P10275 whole entry, looked up): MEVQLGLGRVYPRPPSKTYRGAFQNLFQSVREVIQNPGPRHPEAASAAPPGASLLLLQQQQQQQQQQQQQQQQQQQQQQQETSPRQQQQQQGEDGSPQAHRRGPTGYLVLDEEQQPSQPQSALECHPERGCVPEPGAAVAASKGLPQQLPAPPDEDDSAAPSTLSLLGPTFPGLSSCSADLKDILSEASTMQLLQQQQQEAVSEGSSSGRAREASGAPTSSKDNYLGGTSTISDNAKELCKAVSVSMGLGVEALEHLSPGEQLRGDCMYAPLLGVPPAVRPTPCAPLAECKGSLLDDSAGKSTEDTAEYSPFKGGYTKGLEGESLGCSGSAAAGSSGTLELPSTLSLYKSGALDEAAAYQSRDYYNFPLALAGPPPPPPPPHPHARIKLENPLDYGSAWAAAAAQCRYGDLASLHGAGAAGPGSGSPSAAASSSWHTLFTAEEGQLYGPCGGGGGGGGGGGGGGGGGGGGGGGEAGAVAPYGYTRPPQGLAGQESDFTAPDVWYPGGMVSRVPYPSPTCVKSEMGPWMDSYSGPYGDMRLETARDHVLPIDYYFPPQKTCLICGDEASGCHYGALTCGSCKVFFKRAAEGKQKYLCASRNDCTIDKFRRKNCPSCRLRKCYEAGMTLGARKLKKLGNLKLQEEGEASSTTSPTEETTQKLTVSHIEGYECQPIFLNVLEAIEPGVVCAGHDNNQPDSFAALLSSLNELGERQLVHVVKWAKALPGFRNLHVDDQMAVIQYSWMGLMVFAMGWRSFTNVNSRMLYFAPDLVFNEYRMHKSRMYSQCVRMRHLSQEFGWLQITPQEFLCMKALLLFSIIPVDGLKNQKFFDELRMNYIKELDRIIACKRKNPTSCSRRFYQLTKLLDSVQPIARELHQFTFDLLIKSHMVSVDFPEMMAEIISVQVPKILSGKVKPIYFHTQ
In short: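 Stimulation of an AR-responsive β-lactamase reporter in GripTite HEK293 cells was measured after 16 h compound exposure at 37 °C, via CCF4 fluorescence after 2 h RT. EC50 from Hill fits, normalized to R1881 at 30 nM.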

[20] = Cell Viability - LYMP2-014 (AID 983);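 further: series mostly up to about 92 µM; plate controls were DMSO only for no effect and 92 µM tetraoctylammonium bromide for full effect; nearly all actives have a fitted effect of over 50% in size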
In short: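 Intracellular ATP loss, read by luciferase luminescence, measures acute cytotoxicity after 24 h compound exposure of lymphoblastoid LYMP2-014 cells (2500/well, 37 C). Concentration-response data fitted to the Hill equation for AC50.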

NC(=O)CCCCC(N)=O
inactive: Potency [1] | Potency [2] | Potency [3] | Potency [4] | Potency [5] | Potency [6] | Potency [7] | Potency [8] | Potency [9] | Potency [10] | Potency [11] | outcome [12] | Potency [13] | outcome [14] | outcome [15] | Potency [16]

Cc1cccc(C)c1O
inactive: Potency [1] | Potency [2] | Potency [17] | Potency [3] | Potency [4] | Potency [5] | Potency [6] | Potency [7] | Potency [8] | Potency [9] | Potency [10] | Potency [11] | outcome [12] | Potency [13] | Potency [18] | outcome [14] | outcome [15] | activation [19] -2.64%

C1COC1
inactive: Potency [1] | Potency [2] | Potency [17] | Potency [3] | Potency [4] | Potency [5] | Potency [6] | Potency [20] | Potency [7] | Potency [8] | Potency [9] | Potency [10] | Potency [11] | outcome [12] | Potency [13] | Potency [18] | outcome [14] | outcome [15] | activation [19] -10.3%

CCCCC(=O)N(C)C
inactive: Potency [1] | Potency [2] | Potency [17] | Potency [3] | Potency [4] | Potency [6] | Potency [20] | Potency [7] | Potency [8] | Potency [9] | Potency [10] | outcome [12] | Potency [13] | Potency [18] | outcome [14] | outcome [15] | Potency [16]

C=CCOC(=O)COCCC(C)C
inactive: Potency [2] | Potency [17] | Potency [3] | Potency [4] | Potency [6] | Potency [20] | Potency [7] | Potency [8] | Potency [9] | Potency [10] | Potency [11] | outcome [12] | Potency [13] | Potency [18] | outcome [14] | outcome [15] | Potency [16]

O=C1C=CCCC1
inactive: Potency [1] | Potency [2] | Potency [17] | Potency [3] | Potency [6] | Potency [7] | Potency [8] | Potency [9] | Potency [10] | Potency [11] | outcome [12] | Potency [13] | Potency [18] | outcome [14] | outcome [15] | Potency [16]

Nc1ccc(F)cc1F
inactive: Potency [1] | Potency [2] | Potency [17] | Potency [3] | Potency [4] | Potency [5] | Potency [6] | Potency [20] | Potency [7] | Potency [9] | Potency [10] | Potency [11] | outcome [12] | Potency [13] | outcome [14] | outcome [15] | activation [19] 18.9%

C=C(C)C(=O)OCCCCCCCCCC
inactive: Potency [2] | Potency [17] | Potency [3] | Potency [4] | Potency [6] | Potency [20] | Potency [7] | Potency [8] | Potency [9] | Potency [10] | Potency [11] | Potency [13] | Potency [18] | outcome [14] | outcome [15] | Potency [16]

CNc1ccc([N+](=O)[O-])cc1
inactive: Potency [2] | Potency [3] | Potency [4] | Potency [5] | Potency [6] | Potency [20] | Potency [7] | Potency [8] | Potency [9] | Potency [11] | outcome [12] | Potency [13] | Potency [18] | outcome [14] | outcome [15] | Potency [16]

CCOc1cc(OCC)c(C(C)=O)cc1OCC
inactive: Potency [1] | Potency [2] | Potency [17] | Potency [3] | Potency [4] | Potency [6] | Potency [20] | Potency [8] | Potency [9] | Potency [10] | Potency [11] | outcome [12] | Potency [13] | Potency [18] | outcome [14] | outcome [15] | activation [19] -14.7%

CCN(Cc1ccccc1)c1ccccc1
inactive: Potency [1] | Potency [2] | Potency [17] | Potency [3] | Potency [4] | Potency [5] | Potency [6] | Potency [20] | Potency [7] | Potency [8] | Potency [9] | Potency [10] | Potency [11] | Potency [13] | outcome [14] | Potency [16] | activation [19] 11.1%
